Test results from PubChem BioAssay (EPA / NIEHS).
Calls of active or inactive are those of the source. How the source made its calls: active means hit-call score of the fitted dose curve at least 0.9, where 1 is the maximum; inactive means score below 0.9.

Columns and labels:
[1] = ATG_E_Box_CIS: Attagene CIS-FACTORIAL HepG2 Assay for human Enhancer Box (E-box) (AID 2282936); details: HepG2 E-box cis-reporter transcription, actives raise or lower the signal
Outline: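 Endogenous transcription factor activity was sensed in human HepG2 liver cells through transfected cis-promoter reporter units. After 24 h of dosing, total RNA was reverse-transcribed and reporter cDNA resolved by capillary electrophoresis.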

[2] = ATG_M_61_CIS: Attagene CIS-FACTORIAL HepG2 Assay for M61 Transcription Factor (Internal Marker) (AID 2282937); details: HepG2 Attagene CIS-FACTORIAL M61 internal marker reporter; actives raise or lower the signal
Outline: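 Multiplexed reporter mRNA assay, HepG2 human hepatoma cells, 24 h treatment. Signal: FAM-labelled, HpaI-digested RT-PCR fragments by CE. Fit: bidirectional, baseline DMSO.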

[3] = ATG_EGR_CIS: Attagene CIS-FACTORIAL HepG2 Assay for human Early Growth Response 1 (EGR1) (AID 2282938); details: HepG2 Attagene CIS-FACTORIAL EGR reporter mRNA; actives raise or lower the signal
Outline: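 Multiplexed cis-reporter system in human hepatoma HepG2 cells, transiently transfected. Cells are dosed for 24 h; reporter transcripts are amplified, fluorescently tagged and sized by capillary electrophoresis, with DMSO as negative control.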

[4] = ATG_M_19_CIS: Attagene CIS-FACTORIAL HepG2 Assay for M19 Transcription Factor (Internal Marker) (AID 2282939); details: HepG2 Attagene CIS-FACTORIAL M19 internal marker reporter; actives raise or lower the signal
Outline: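 HepG2 cells transiently transfected with cis-regulated multiple reporter transcription units were dosed for 24 h; reporter mRNA was quantified by RT-PCR, 6-FAM primer-extension labelling, HpaI digestion and capillary electrophoresis, with bidirectional fitting against DMSO baseline.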

[5] = ATG_ERE_CIS: Attagene CIS-FACTORIAL HepG2 Assay for Estrogen Response Element (ERE) (AID 2282940); details: HepG2 ERE cis-reporter, Attagene RNA transcript; actives raise or lower the signal
Outline: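 HepG2 cells transiently transfected with cis-promoter-driven multiplexed reporter transcription units report endogenous TF activity. After 24 h compound exposure, reporter mRNA is quantified by RT-PCR with capillary electrophoresis fluorescence; bidirectional fitting versus DMSO baseline.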

[6] = ATG_Ets_CIS: Attagene CIS-FACTORIAL HepG2 Assay for human Erythroblast Transformation Specific (ETS) (AID 2282941); details: HepG2 ETS cis-reporter transcription, actives raise or lower the signal
Outline: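 Endogenous transcription factor activity read as reporter mRNA via RT-PCR and capillary electrophoresis, with gain or loss fitted bidirectionally against DMSO. Human HepG2 liver cells, transiently transfected CIS reporter constructs, 24 h exposure.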

[7] = target: Hepatocyte nuclear factor 3-beta (Homo sapiens) (UniProt Q9Y261); test: ATG_FoxA2_CIS: Attagene CIS-FACTORIAL HepG2 Assay for human Forkhead box A2 (FOXA2) (AID 2282942); details: HepG2 cis-reporter transcription factor activity, 24 h; actives raise or lower the signal
Sequence of Hepatocyte nuclear factor 3-beta (Homo sapiens) (Q9Y261 whole entry, looked up): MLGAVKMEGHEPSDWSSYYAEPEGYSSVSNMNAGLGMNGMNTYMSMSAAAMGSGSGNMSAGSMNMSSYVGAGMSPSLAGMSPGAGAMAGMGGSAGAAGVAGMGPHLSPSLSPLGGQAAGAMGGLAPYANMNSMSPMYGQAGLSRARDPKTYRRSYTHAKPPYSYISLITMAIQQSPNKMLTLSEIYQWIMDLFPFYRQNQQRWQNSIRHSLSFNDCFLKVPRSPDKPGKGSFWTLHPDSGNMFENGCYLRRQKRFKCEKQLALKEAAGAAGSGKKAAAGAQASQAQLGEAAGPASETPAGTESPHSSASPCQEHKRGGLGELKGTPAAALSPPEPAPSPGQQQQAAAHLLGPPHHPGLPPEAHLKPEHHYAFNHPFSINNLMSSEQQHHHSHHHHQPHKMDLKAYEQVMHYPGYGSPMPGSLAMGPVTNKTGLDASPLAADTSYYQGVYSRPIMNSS
Outline: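 Multiplexed cis-element reporter assay in transiently transfected HepG2. Twenty-four hours post-dosing, RNA was reverse-transcribed, amplified, FAM-labelled, HpaI-digested and separated by CE. Activity gain or loss relative to DMSO.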

[8] = ATG_FoxO_CIS: Attagene CIS-FACTORIAL HepG2 Assay for human Forkhead box O (FoxO) (AID 2282943); details: HepG2 Attagene cis-reporter, FoxO element, mRNA; actives raise or lower the signal
Outline: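 24 h chemical exposure, HepG2 with transient cis-MRTU transfection. RNA extraction, oligo(dT) RT, reporter-specific PCR, primer-extension labelling, HpaI digestion, CE fragment analysis; bidirectional fit, DMSO baseline.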

[9] = ATG_GATA_CIS: Attagene CIS-FACTORIAL HepG2 Assay for human GATA Binding Protein (AID 2282944); details: HepG2 GATA cis-element reporter, Attagene multiplex mRNA; actives raise or lower the signal
Outline: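 HepG2 cells transiently transfected with multiplexed cis-element reporter units reflecting endogenous transcription factor activity; reporter mRNA measured after 24 h dosing by RT-PCR, 6-FAM labeling, HpaI digestion and capillary electrophoresis. Bidirectional fitting versus DMSO baseline.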

[10] = ATG_GLI_CIS: Attagene CIS-FACTORIAL HepG2 Assay for human Zinc Finger Protein GLI1 (AID 2282945); details: HepG2, Attagene cis-factorial reporter mRNA, GLI element; actives raise or lower the signal
Outline: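 HepG2 cells transiently transfected with cis-promoter multiplexed reporter units report endogenous transcription factor activity. After 24 h chemical exposure, reporter mRNA was quantified by RT-PCR, 6-FAM labelling, HpaI digestion and capillary electrophoresis, with bidirectional fitting against DMSO.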

[11] = target: Bile acid receptor (Homo sapiens) (UniProt Q96RI1); test: ATG_IR1_CIS: Attagene CIS-FACTORIAL HepG2 Assay for human Nuclear Receptor Subfamily 1 Group H Member 4 (NR1H4), IR1 submotif (AID 2282946); details: IR1 reporter transcription, actives raise or lower the signal
Sequence of Bile acid receptor (Homo sapiens) (Q96RI1 whole entry, looked up): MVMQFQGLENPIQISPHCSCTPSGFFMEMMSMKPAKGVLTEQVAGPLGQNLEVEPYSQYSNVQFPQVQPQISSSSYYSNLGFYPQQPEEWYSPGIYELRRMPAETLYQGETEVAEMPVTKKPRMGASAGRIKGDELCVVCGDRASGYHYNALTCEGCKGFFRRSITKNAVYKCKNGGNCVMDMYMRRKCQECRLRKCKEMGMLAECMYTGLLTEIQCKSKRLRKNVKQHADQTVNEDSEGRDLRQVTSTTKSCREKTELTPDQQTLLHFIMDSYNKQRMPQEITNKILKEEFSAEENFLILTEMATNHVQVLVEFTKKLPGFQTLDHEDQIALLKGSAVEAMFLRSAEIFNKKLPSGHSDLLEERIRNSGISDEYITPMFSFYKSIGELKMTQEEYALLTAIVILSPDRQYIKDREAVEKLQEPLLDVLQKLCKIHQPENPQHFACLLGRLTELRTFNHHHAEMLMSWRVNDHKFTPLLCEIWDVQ
Outline: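 Readout: reporter transcript levels by RT-PCR with fluorescent capillary electrophoresis, from HepG2 cells transiently transfected with multiplexed cis-regulated reporters and dosed 24 h. Gain- or loss-of-signal fitted versus DMSO negative control.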

[12] = ATG_GRE_CIS: Attagene CIS-FACTORIAL HepG2 Assay for human Glucocorticoid Response Elements (GRE) (AID 2282947); details: HepG2 GRE cis-reporter, Attagene multiplex mRNA; actives raise or lower the signal
Outline: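 Cells (HepG2) bearing transfected cis-promoter reporter transcription units were treated with chemical for 24 hours. Reporter mRNA was measured via RT-PCR with capillary electrophoresis, and activity was fitted in both directions relative to DMSO.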

[13] = ATG_ISRE_CIS: Attagene CIS-FACTORIAL HepG2 Assay for human Interferon Regulatory Factor 1 (IRF1) binding to an Interferon-Stimulated Response Element (ISRE) (AID 2282948); details: HepG2 ISRE cis-reporter (Attagene), mRNA transcription readout; actives raise or lower the signal
Outline: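 Endogenous transcription factor activity read as reporter transcript abundance via RT-PCR and capillary electrophoresis. HepG2 cells transiently transfected, 24 h chemical exposure. Gain or loss fitted against DMSO baseline.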

[14] = ATG_M_32_CIS: Attagene CIS-FACTORIAL HepG2 Assay for M32 Transcription Factor (Internal Marker) (AID 2282949); details: HepG2 Attagene cis-factorial M32 reporter, mRNA; actives raise or lower the signal;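 further: background control marker of the multiplexed CIS panel rather than a real target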
Outline: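 HepG2 human liver cells transiently transfected with cis-promoter-driven multiple reporter transcription units, dosed 24 h. Reporter mRNA quantified by RT-PCR, FAM-labelled primer extension, HpaI digest and capillary electrophoresis; bidirectional fit versus DMSO baseline.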

[15] = ATG_M_06_CIS: Attagene CIS-FACTORIAL HepG2 Assay for M06 Transcription Factor (Internal Marker) (AID 2282950); details: HepG2 Attagene CIS-FACTORIAL M06 internal marker reporter; actives raise or lower the signal
Outline: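 HepG2 cells transiently transfected with cis-regulated multiple reporter transcription units were exposed to chemical for 24 h; reporter mRNA was quantified by RT-PCR, 6-FAM primer labelling, HpaI digestion and capillary electrophoresis, fitted bidirectionally against DMSO.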

[16] = target: Hypoxia-inducible factor 1-alpha (Homo sapiens) (UniProt Q16665); test: ATG_HIF1a_CIS: Attagene CIS-FACTORIAL HepG2 Assay for human Hypoxia Inducible Factor 1 (HIF1A) (AID 2282951); details: HepG2 Attagene cis-factorial HIF1a reporter transcription; actives raise or lower the signal
Sequence of Hypoxia-inducible factor 1-alpha (Homo sapiens) (Q16665 whole entry, looked up): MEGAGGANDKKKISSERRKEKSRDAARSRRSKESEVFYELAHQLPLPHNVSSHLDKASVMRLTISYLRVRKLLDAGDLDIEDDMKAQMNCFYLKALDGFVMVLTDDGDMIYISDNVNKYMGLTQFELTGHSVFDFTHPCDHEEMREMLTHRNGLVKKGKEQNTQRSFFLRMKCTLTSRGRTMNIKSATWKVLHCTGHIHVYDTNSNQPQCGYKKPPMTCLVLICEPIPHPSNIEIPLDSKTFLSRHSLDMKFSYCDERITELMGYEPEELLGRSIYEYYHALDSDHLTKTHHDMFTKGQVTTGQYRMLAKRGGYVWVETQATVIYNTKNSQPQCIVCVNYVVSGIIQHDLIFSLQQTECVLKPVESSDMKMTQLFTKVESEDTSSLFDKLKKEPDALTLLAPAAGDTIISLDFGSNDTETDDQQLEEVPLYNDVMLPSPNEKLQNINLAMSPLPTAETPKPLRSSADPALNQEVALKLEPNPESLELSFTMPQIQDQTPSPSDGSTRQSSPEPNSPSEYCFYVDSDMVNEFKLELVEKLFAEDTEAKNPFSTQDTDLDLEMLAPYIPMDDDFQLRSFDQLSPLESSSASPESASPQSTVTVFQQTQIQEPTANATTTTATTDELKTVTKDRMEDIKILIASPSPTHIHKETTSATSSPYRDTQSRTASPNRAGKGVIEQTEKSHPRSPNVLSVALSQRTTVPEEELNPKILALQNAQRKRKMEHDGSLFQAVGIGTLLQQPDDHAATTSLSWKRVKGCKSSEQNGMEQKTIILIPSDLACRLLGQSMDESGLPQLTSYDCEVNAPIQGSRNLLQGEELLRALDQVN
Outline: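 Cis-element reporter constructs were transiently transfected into HepG2 cells, which were treated for 24 h; reporter RNA was reverse-transcribed, amplified, labelled and resolved by capillary electrophoresis.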

[17] = target: Hepatocyte nuclear factor 6 (Homo sapiens) (UniProt Q9UBC0); test: ATG_HNF6_CIS: Attagene CIS-FACTORIAL HepG2 Assay for human Hepatocyte Nuclear Factor 6 (HNF6) (AID 2282952); details: HepG2 Attagene cis-factorial HNF6 reporter transcription; actives raise or lower the signal
Sequence of Hepatocyte nuclear factor 6 (Homo sapiens) (Q9UBC0 whole entry, looked up): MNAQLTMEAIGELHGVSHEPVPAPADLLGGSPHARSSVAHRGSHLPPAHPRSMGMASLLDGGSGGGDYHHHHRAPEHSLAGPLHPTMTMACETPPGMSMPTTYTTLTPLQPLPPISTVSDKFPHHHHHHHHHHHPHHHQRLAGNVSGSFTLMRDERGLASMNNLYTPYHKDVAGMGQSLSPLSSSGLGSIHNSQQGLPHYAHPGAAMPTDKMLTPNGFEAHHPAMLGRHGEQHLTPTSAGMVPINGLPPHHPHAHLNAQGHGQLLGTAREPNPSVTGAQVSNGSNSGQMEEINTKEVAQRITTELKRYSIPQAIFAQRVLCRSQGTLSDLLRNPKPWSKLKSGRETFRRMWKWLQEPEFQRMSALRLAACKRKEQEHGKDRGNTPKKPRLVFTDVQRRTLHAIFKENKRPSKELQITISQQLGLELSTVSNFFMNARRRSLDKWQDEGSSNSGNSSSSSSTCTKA
Outline: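 Activity values derive from bidirectional fitting against DMSO of reporter mRNA levels, measured by capillary electrophoresis of labelled RT-PCR products from HepG2 cells exposed 24 h.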

[18] = target: Heat shock factor protein 1 (Homo sapiens) (UniProt Q00613); test: ATG_HSE_CIS: Attagene CIS-FACTORIAL HepG2 Assay for human Heat Shock Transcription Factor 1 (HSE) (AID 2282953); details: HepG2 HSE cis-reporter, Attagene RNA transcription; actives raise or lower the signal
Sequence of Heat shock factor protein 1 (Homo sapiens) (Q00613 whole entry, looked up): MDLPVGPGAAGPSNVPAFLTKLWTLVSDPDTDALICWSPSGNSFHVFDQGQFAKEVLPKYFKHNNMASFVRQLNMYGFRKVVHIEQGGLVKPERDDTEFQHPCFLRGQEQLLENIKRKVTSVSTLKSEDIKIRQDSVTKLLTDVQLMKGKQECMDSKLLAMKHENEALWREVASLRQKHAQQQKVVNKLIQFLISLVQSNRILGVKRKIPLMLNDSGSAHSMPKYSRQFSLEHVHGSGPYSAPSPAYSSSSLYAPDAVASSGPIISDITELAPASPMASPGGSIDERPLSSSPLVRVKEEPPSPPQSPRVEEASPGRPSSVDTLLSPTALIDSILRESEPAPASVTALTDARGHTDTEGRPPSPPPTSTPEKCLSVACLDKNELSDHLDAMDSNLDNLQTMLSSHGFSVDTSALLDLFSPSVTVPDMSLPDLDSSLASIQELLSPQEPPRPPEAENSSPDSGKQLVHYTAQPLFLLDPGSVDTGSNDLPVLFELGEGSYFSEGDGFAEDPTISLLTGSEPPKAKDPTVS
Outline: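 HepG2 cells transiently transfected with multiple reporter transcription units under cis-regulatory promoter control, measuring endogenous transcription factor activity. After 24 h chemical exposure, reporter mRNA quantified by RT-PCR, fluorescent labelling, HpaI digestion and capillary electrophoresis; bidirectional fit versus DMSO.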

[19] = ATG_MRE_CIS: Attagene CIS-FACTORIAL HepG2 Assay for human Metal Responsive Element (MRE) (AID 2282954); details: HepG2 MRE cis-reporter transcription, Attagene multiplex; actives raise or lower the signal
Outline: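 Cells were transfected with cis-promoter reporter transcription units, then dosed for 24 h. RNA was reverse-transcribed, amplified, fluorescently labelled and resolved by capillary electrophoresis, and activity was fitted in both directions relative to DMSO.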

[20] = ATG_PBREM_CIS: Attagene CIS-FACTORIAL HepG2 Assay for human Phenobarbital-responsive Enhancer Module (PBREM) (AID 2282955); details: HepG2 PBREM cis-reporter, Attagene multiplexed transcription; actives raise or lower the signal
Outline: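 Multiplexed cis-reporter readout in human hepatoma HepG2 cells; PBREM-regulated transcript quantified after 24 h exposure by fluorescent RT-PCR fragment analysis. Signal changes up or down fitted relative to DMSO.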

Measured: AC50

OC12N=C(c3ccccc3)SC1Cc1cc(Cl)ccc12 (stereo not given)
active: [5] 1.16 µM
not listed: [20]
inactive: all other assays above

CCN(CC)C(=O)c1cc(S(=O)(=O)Cc2ccccc2)c(N2CCC(c3ccccc3)CC2)cc1N(CC)CCN(C)C
active: [16] 3.7 µM | [19] 3.7 µM
not listed: [13]
inactive: all other assays above

CCCCCCCCCCCCO
not listed: [12]
inactive: all other assays above

Cc1ncc(CO)c(CO)c1O
not listed: [5] | [12] | [16] | [20]
inactive: all other assays above

CN1C(=O)N(c2ccccc2Br)Cc2cnc(Nc3ccc4c(c3)OCC(CO)O4)nc21 (stereo not given)
active: [3] 12.2 µM | [16] 9.59 µM | [19] 33.2 µM
not listed: [9] | [20]
inactive: all other assays above

COc1ccc2cc(S(=O)(=O)N[C@H](CC(=O)N[C@H](Cc3ccc(CN4[C@H](C)CCC[C@@H]4C)cc3)C(=O)N(C)C(C)C)c3ccc4c(c3)OCO4)ccc2c1
active: [3] 11 µM | [13] 11 µM | [16] 1.38 µM | [19] 11 µM
inactive: all other assays above

Cc1cc2c(cc1C(F)(F)F)N(C(=O)Nc1ccc(Oc3cccnc3C)nc1)CC2
not listed: [9]
inactive: all other assays above
